Source: PubChem (National Center for Advancing Translational Sciences (NCATS))
SMN2 splice up: qHTS Assay for Enhancers of SMN2 Splice Variant Expression; HEK293 SMN2-luciferase splicing reporter, luminescence, 30-36 h; Potency, µM (highest dose often 46.1 µM), for the others: at the top dose activity change, positive = activation, usual class: activators; 210,000 tested, 2.8% active; AID 1458, 2008; further: % of control where 0% means no effect; nearly all actives have a fitted effect of over 55% in size
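HEK293 cells carry an SMN2 […]–luciferase reporter in which exon 7 inclusion puts luciferase in frame. Cells were plated 10-12 h before compound addition, then incubated 30-36 h at 37C. ONE-Glo luminescence was read; sodium butyrate at 4.5 mM final served as control.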
Rab9 promoter act: qHTS Assay for Rab9 Promoter Activators; Huh7 Rab9 promoter-luciferase reporter, luminescence, 24 h; Potency, µM (titrated, usually from 9.22 µM), for inactives: at the top dose activation, negative = inhibition, usual class: activators; AID 485297, 2010; 320,000 tested, 2.8% active; further: % of control where 0% means no effect; nearly all actives have a fitted effect of over 60% in size
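Huh7 cells stably carrying a Rab9 promoter-luciferase reporter, 1500 cells per well in OP-MEM I with 10% FBS, treated with compound 24 hours at 37C. Luciferase activity read by luminescence after 10 minutes with Amplite reagent.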
NPC1 prom act: qHTS Assay for NPC1 Promoter Activators; 320,000 tested, 2.4% active; Huh7 NPC1 promoter luciferase reporter, 24 h; AID 485313, 2010; Potency, µM (series often up to 9.22 µM), for inactives: top-dose activation, most hits filed as activators; further: % of control where 0% means no effect; nearly all actives have a fitted effect of over 60% in size
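Luciferase expression driven by the NPC1 promoter was measured in stably transfected Huh7 cells after a 24 h compound incubation, using a luciferase reagent and a luminescence read.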
ELG1 repair inh: qHTS screen for small molecules that inhibit ELG1-dependent DNA repair in human embryonic kidney (HEK293T) cells expressing luciferase-tagged ELG1; 330,000 tested, 2.3% active; AID 504467, 2011; Potency, µM (doses to about 46.1 µM), inactives show top-dose activity change, negative = inhibition, hits mostly inhibitors; HEK293T ELG1-luciferase reporter, luminescence, 16 h; DNA damage induced by 5-fluorouridine; further: on the % scale 0 is the no-effect control and ±100 the full control effect; nearly all actives have a fitted effect of over 55% in size
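Cells (2,000 per well) received 5-fluorouridine plus test compound or DMSO and were incubated 16 hr at 37 °C, 5% CO2. Luciferase activity was read by luminescence 30 min after ONE-Glo addition; signal suppression marked inhibition of damage-induced ELG1 function.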
FLuc counter: qHTS profiling assay for firefly luciferase inhibitor/activator using purifed enzyme and Km concentrations of substrates (counterscreen for miR-21 project). purified FLuc, Km substrates, luminescence inhibition. Potency, µM (highest dose often 57.5 µM), for the others: top-dose activity change, negative = inhibition, most hits filed as inhibitors. AID 588342, 2011. Luciferin 4-monooxygenase (Photinus pyralis), P08659. 360,000 tested, 6.9% active;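 further: plate controls were vehicle for no effect and reference inhibitor for full effect; nearly all actives have a fitted effect of over 55% in size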
Target sequence (P08659 whole entry, looked up): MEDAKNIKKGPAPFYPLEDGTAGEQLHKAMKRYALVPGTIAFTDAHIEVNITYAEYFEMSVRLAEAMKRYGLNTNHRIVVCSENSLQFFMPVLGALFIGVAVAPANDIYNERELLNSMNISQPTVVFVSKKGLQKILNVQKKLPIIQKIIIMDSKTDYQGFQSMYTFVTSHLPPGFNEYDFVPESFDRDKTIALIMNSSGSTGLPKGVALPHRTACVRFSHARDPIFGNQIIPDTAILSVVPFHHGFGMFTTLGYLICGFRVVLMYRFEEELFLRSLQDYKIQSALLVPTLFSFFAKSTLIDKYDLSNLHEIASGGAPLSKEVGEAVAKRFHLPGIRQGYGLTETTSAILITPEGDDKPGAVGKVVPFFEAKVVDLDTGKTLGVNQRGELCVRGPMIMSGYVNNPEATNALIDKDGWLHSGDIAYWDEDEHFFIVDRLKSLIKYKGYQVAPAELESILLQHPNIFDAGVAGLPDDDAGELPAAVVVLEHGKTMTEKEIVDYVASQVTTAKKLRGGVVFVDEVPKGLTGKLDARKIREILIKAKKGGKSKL
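Purified P. pyralis luciferase, 10 nM final, with Km-level 10 uM D-luciferin and 10 uM ATP in 50 mM Tris acetate pH 7.5, 10 mM Mg acetate, 0.01% Tween-20, 0.05% BSA; 6-point qHTS titration about 60 µM downward; luminescence read.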
ELG1 genotoxic: qHTS screen for small molecules that induce genotoxicity in human embryonic kidney (HEK293T) cells expressing luciferase-tagged ELG1. HEK293T ELG1-luciferase reporter, luminescence, 16 h. Potency, µM (doses to about 46 µM), inactives show at the highest dose activity change, positive = activation, usual class: activators. 330,000 tested, 1.3% active; further: % of control where 0% means no effect; nearly all actives have a fitted effect of over 60% in size
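HEK293T cells expressing luciferase-tagged ELG1 were exposed to compound or DMSO vehicle for 16 hr at 37 °C and 5% CO2. Luciferase activity was then measured with ONE-Glo after 30 min at room temperature.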
Active calls of the source: *. In the library only some 9.3% were active in any assay of this set; here they are far more common. The call rests on the fitted dose curve; in most records, active means well fitted curve in the direction sought with a large enough effect; inconclusive means small, poorly fitted or top-dose-only effect, or another doubt; inactive means no such curve, though single readings can be large; an effect the other way counts as inactive or inconclusive. Potency means the concentration at half of the fitted maximal effect.

`CCCc1ccc(-c2cc(C(=O)N/N=C/c3ccc([N+](=O)[O-])o3)c3ccccc3n2)cc1` gave SMN2 splice up 4%, Rab9 promoter act inconclusive, NPC1 prom act 9%, ELG1 repair inh inconclusive, FLuc counter 0.15µM* and ELG1 genotoxic inconclusive.
COc1ccc(CCNc2nc(SCc3ccc(F)cc3)nc3ccccc23)cc1OC was read as FLuc counter 0%.
`COc1ccc(-c2ccc(SCC(=O)c3ccccc3)nn2)cc1OC` gave SMN2 splice up -1%, Rab9 promoter act 1%, NPC1 prom act -1%, ELG1 repair inh inconclusive, FLuc counter 24µM* and ELG1 genotoxic -4%.
Cc1ccc(-c2noc(C3CCCN(C(=O)c4ccccc4Br)C3)n2)cc1 (stereo unspecified) was read as Rab9 promoter act 1%, NPC1 prom act 15%, ELG1 repair inh inconclusive, FLuc counter inconclusive and ELG1 genotoxic 10%.
`COc1ccc2cc(C#N)c(N3CCOCC3)nc2c1` gave Rab9 promoter act -4%, NPC1 prom act -4%, ELG1 repair inh -26%, FLuc counter -8% and ELG1 genotoxic -7%.
O=[N+]([O-])c1cccc(-c2ccc(SCc3cccnc3)nn2)c1 was read as SMN2 splice up 8%, Rab9 promoter act inconclusive, NPC1 prom act 7%, ELG1 repair inh 17%, FLuc counter inconclusive and ELG1 genotoxic 5%.
Screening CCCNC(=O)COC(=O)/C(C#N)=C/c1cc(C)n(CCC)c1C returned SMN2 splice up -6%, Rab9 promoter act 14%, NPC1 prom act -1%, ELG1 repair inh 0%, FLuc counter 0% and ELG1 genotoxic 16%.
For COc1ccc(CC2(CO)CCN(S(=O)(=O)c3sccc3C)CC2)cc1 the results were Rab9 promoter act -7%, NPC1 prom act 0%, ELG1 repair inh 18µM*, FLuc counter 0% and ELG1 genotoxic -11%.
For Cc1nn(C)c(C)c1NC(=O)c1ccc(Br)o1 the results were Rab9 promoter act 4%, NPC1 prom act -8%, ELG1 repair inh 11%, FLuc counter -3% and ELG1 genotoxic -10%.
O=C(O)c1cccc(Nc2ccncc2[N+](=O)[O-])c1 was read as Rab9 promoter act -5%, NPC1 prom act -5%, ELG1 repair inh 6%, FLuc counter -1% and ELG1 genotoxic 0%.
For Cc1ccc(C(=O)c2oc3ccc(Cl)cc3c2NC(=O)CN2CCN(C)CC2)cc1 the results were Rab9 promoter act -3%, NPC1 prom act -4%, ELG1 repair inh -1%, FLuc counter -1% and ELG1 genotoxic 9%.
For O=C1NC(=Nc2ccccc2)S/C1=C\c1cccnc1 the results were Rab9 promoter act -1%, NPC1 prom act 2%, ELG1 repair inh 17%, FLuc counter inconclusive and ELG1 genotoxic 6%.
C=CCN(c1ccccc1OC)S(=O)(=O)c1ccc(Cl)c(C(=O)Nc2ccc(N3CCOCC3)cc2)c1 was read as SMN2 splice up -23%, Rab9 promoter act 1%, NPC1 prom act -15%, ELG1 repair inh 7.3µM*, FLuc counter -8% and ELG1 genotoxic 1%.
Screening Cc1ccc(SCC(=O)OCC(=O)N(C)CC(=O)Nc2ccc(F)cc2)cc1C returned Rab9 promoter act -6%, NPC1 prom act -3%, ELG1 repair inh 12%, FLuc counter -13% and ELG1 genotoxic 0%.
`Cc1cc(C(=O)Nc2ccccc2)c(C)o1` gave SMN2 splice up -16%, Rab9 promoter act -2%, NPC1 prom act -3%, ELG1 repair inh inconclusive, FLuc counter inconclusive and ELG1 genotoxic inconclusive.
For O=C(OCc1nnc(-c2ccc(Br)cc2)o1)c1ccco1 the results were Rab9 promoter act 0%, NPC1 prom act -3%, ELG1 repair inh 7%, FLuc counter 21µM* and ELG1 genotoxic 1%.
CCOC(=O)c1c(NC(=O)/C=C/c2ccc(C)o2)sc(C)c1C was read as Rab9 promoter act 23%, NPC1 prom act 25%, ELG1 repair inh 6%, FLuc counter -14% and ELG1 genotoxic -1%.
For N#Cc1ccc(-c2nc3ccc(Br)cc3c(=O)n2O)cc1 the results were Rab9 promoter act 1%, NPC1 prom act -4%, ELG1 repair inh 9.2µM*, FLuc counter -3% and ELG1 genotoxic 1%.
`Cc1sc2ncnc(N/N=C/c3ccc(O)cc3)c2c1C` gave SMN2 splice up 0%, Rab9 promoter act -6%, NPC1 prom act -7%, ELG1 repair inh inconclusive, FLuc counter 19µM* and ELG1 genotoxic 8%.
CCc1nc2ccccc2c(C(=O)OCc2nc3ccccc3c(=O)[nH]2)c1C was read as ELG1 repair inh 13µM* and ELG1 genotoxic -10%.
CCCc1cc(=O)oc2cc(OCC(=O)Nc3ccccn3)ccc12 was read as Rab9 promoter act inconclusive, NPC1 prom act 3.5µM*, ELG1 repair inh inconclusive, FLuc counter 15µM* and ELG1 genotoxic 21µM*.
Screening O=C(CSc1nc(-c2ccccc2)cs1)NCc1ccco1 returned SMN2 splice up -8%, Rab9 promoter act 3%, NPC1 prom act 0%, ELG1 repair inh inconclusive, FLuc counter inconclusive and ELG1 genotoxic 23µM*.
Screening O=C(Nc1cccc(F)c1)c1ccc(S(=O)(=O)N2CCCCC2)cc1 returned Rab9 promoter act 11%, NPC1 prom act -5%, ELG1 repair inh inconclusive, FLuc counter -10% and ELG1 genotoxic -9%.
For COc1ccc(C(=O)N/N=C/c2ccccc2OC(=O)c2ccccc2)cc1 the results were Rab9 promoter act -8%, NPC1 prom act inconclusive, ELG1 repair inh inconclusive, FLuc counter inconclusive and ELG1 genotoxic 21µM*.
For Cc1c(CC(=O)O)c(=O)oc2c(C)c3occ(-c4ccc(F)cc4)c3cc12 the results were Rab9 promoter act 2%, NPC1 prom act -2%, ELG1 repair inh 12%, FLuc counter 2% and ELG1 genotoxic -1%.
For CC(C)(C)C(=O)Nc1cccc(-c2cc(-c3c(Cl)cccc3Cl)no2)c1 the results were Rab9 promoter act -13%, NPC1 prom act 1%, ELG1 repair inh 8.2µM*, FLuc counter -3% and ELG1 genotoxic -1%.
Cc1sc2nc(-c3ccccc3)[nH]c(=O)c2c1-c1ccccc1 was read as SMN2 splice up 0%, Rab9 promoter act -2%, NPC1 prom act -3%, ELG1 repair inh 22%, FLuc counter -6% and ELG1 genotoxic 6%.
Screening Cc1cc(C)nc(N2C(=O)CC(C(C)c3ccccc3)C2=O)n1 (stereo unspecified) returned SMN2 splice up -2%, Rab9 promoter act -2%, NPC1 prom act -1%, ELG1 repair inh 7%, FLuc counter 3% and ELG1 genotoxic 0%.
